Reference: PubChem BioAssay (NCI)
This is part of a sample that, as a whole, favours compounds with a hit. Of some 83,000 tested, about 20% had one in any assay.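 The endpoint reported here, percent growth, reads 100 for growth as untreated, 0 for no net growth and -100 for all cells dead.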 Activity calls are given as the source filed them. The calls were made as follows: active = growth percent below 10; inactive = the rest.

Assays:
Experiment in all cases: NCI-60 one-dose screen, 48 h (100 = growth as untreated, 0 = no growth, -100 = all killed)
Conditions in all cases: 10 µM unless noted
SR leukemia = system: SR leukemia
RPMI-8226 leukemia = system: RPMI-8226 leukemia
OVCAR-8 ovarian = system: OVCAR-8 ovarian
OVCAR-5 ovarian = system: OVCAR-5 ovarian
OVCAR-4 ovarian = system: OVCAR-4 ovarian
SK-OV-3 ovarian = system: SK-OV-3 ovarian
IGROV1 ovarian = system: IGROV1 ovarian
OVCAR-3 ovarian = system: OVCAR-3 ovarian
HS 578T breast = system: HS 578T breast
NCI/ADR-RES ovarian = system: NCI/ADR-RES ovarian
T-47D breast = system: T-47D breast
BT-549 breast = system: BT-549 breast
SW-620 colon = system: SW-620 colon
MCF7 breast = system: MCF7 breast
HCT-116 colon = system: HCT-116 colon
HCC-2998 colon = system: HCC-2998 colon
KM12 colon = system: KM12 colon
MDA-MB-435 melanoma = system: MDA-MB-435 melanoma

Measured: growth

O=C(Nc1ccc(Nc2ccncc2)cc1)c1ccc(C(=O)Nc2ccc(Nc3ccncc3)cc2)cc1
active: RPMI-8226 leukemia 3.64%
inactive: SR leukemia 52.4% | OVCAR-8 ovarian 74.5% | OVCAR-5 ovarian 51.1% | OVCAR-4 ovarian 68.1% | SK-OV-3 ovarian 68% | IGROV1 ovarian 75.8% | OVCAR-3 ovarian 111% | HS 578T breast 88.2% | NCI/ADR-RES ovarian 109% | T-47D breast 33.8% | BT-549 breast 123% | SW-620 colon 42.2% | MCF7 breast 26.8% | HCT-116 colon 32.7% | HCC-2998 colon 87% | KM12 colon 47.4%

Cc1cc(Cl)nc(NCc2cc(Nc3ccnc4cc(Cl)ccc34)ccc2F)n1
inactive: RPMI-8226 leukemia 33.1% | OVCAR-8 ovarian 50.6% | OVCAR-5 ovarian 107% | SK-OV-3 ovarian 85.1% | IGROV1 ovarian 64.7% | OVCAR-3 ovarian 53.4% | HS 578T breast 66.7% | NCI/ADR-RES ovarian 50.3% | T-47D breast 25.4% | BT-549 breast 65.5% | MDA-MB-435 melanoma 41.2% | SW-620 colon 43.9% | MCF7 breast 17.4% | HCT-116 colon 23.7% | HCC-2998 colon 73.1% | KM12 colon 79.9%
active: SR leukemia -7.84% | OVCAR-4 ovarian 9.24%

Cc1cc(N2CCCC2)nc(NCc2cc(Nc3ccnc4cc(Cl)ccc34)ccc2F)n1
active: SR leukemia -28.1% | RPMI-8226 leukemia -44.2% | OVCAR-8 ovarian -54.5% | OVCAR-5 ovarian -11.8% | OVCAR-4 ovarian -14.9% | IGROV1 ovarian -18.4% | OVCAR-3 ovarian -86.9% | HS 578T breast -34.5% | NCI/ADR-RES ovarian -33.7% | T-47D breast -54.7% | MDA-MB-435 melanoma -96.1% | SW-620 colon -71.1% | MCF7 breast -56.1% | HCT-116 colon -76.3% | HCC-2998 colon -74.9% | KM12 colon -58.8%
inactive: SK-OV-3 ovarian 26.8% | BT-549 breast 55.2%

COc1ccccc1CNCCCN1C(=O)c2ccc3c4c(ccc(c24)C1=O)C(=O)N(CCCNCCCCN)C3=O
active: SR leukemia 5.25% | RPMI-8226 leukemia -8.59% | OVCAR-8 ovarian -7.98% | OVCAR-5 ovarian -12.4% | OVCAR-4 ovarian -84.9% | IGROV1 ovarian 8.53% | OVCAR-3 ovarian -1.35% | HS 578T breast -7.25% | T-47D breast -14.7% | BT-549 breast -75.6% | MDA-MB-435 melanoma 1.2% | SW-620 colon -0.0566% | MCF7 breast -45.7% | HCC-2998 colon -71.8% | KM12 colon -15.8%
inactive: SK-OV-3 ovarian 14.2% | NCI/ADR-RES ovarian 42.5%

N#Cc1c(-c2ccccn2)[nH]c(=S)[nH]c1=O
inactive: SR leukemia 95.4% | RPMI-8226 leukemia 112% | OVCAR-8 ovarian 109% | OVCAR-5 ovarian 94.6% | OVCAR-4 ovarian 119% | SK-OV-3 ovarian 104% | IGROV1 ovarian 110% | OVCAR-3 ovarian 105% | HS 578T breast 109% | NCI/ADR-RES ovarian 109% | T-47D breast 94.4% | BT-549 breast 102% | MDA-MB-435 melanoma 99.8% | SW-620 colon 105% | HCT-116 colon 94.8% | HCC-2998 colon 106% | KM12 colon 102%

Cc1cc(NCc2cc(Nc3ccnc4cc(Cl)ccc34)ccc2F)nc(N2CCSCC2)n1
inactive: OVCAR-8 ovarian 19.2% | OVCAR-5 ovarian 78.7% | OVCAR-4 ovarian 14.4% | SK-OV-3 ovarian 10.3% | IGROV1 ovarian 40.6% | NCI/ADR-RES ovarian 15.7% | BT-549 breast 46.6% | KM12 colon 14.9%
active: SR leukemia -11.7% | RPMI-8226 leukemia -9.52% | OVCAR-3 ovarian -32.6% | HS 578T breast -1.47% | T-47D breast -37.8% | MDA-MB-435 melanoma -70.4% | SW-620 colon -14.1% | MCF7 breast 0.0561% | HCC-2998 colon 3.4%

COc1cccc(-c2nn(-c3ccccc3)cc2-c2ccnc(NCCCNC(=O)c3ccc(F)cc3)c2)c1
active: SR leukemia -14.2% | T-47D breast -0.248% | MDA-MB-435 melanoma -16.7%
inactive: RPMI-8226 leukemia 38.2% | OVCAR-8 ovarian 45.9% | OVCAR-5 ovarian 85.4% | OVCAR-4 ovarian 42.1% | SK-OV-3 ovarian 48.2% | IGROV1 ovarian 47.5% | OVCAR-3 ovarian 37.7% | HS 578T breast 61.4% | NCI/ADR-RES ovarian 14.4% | BT-549 breast 29.8% | SW-620 colon 33% | HCC-2998 colon 40.2% | KM12 colon 18.7%

COc1ccc(-c2cc(-c3cc(OC)ccc3OC)nc(SCC(=O)c3ccccc3)c2C#N)cc1
inactive: SR leukemia 83.3% | RPMI-8226 leukemia 105% | OVCAR-8 ovarian 96.6% | OVCAR-5 ovarian 103% | OVCAR-4 ovarian 91.8% | SK-OV-3 ovarian 86.7% | IGROV1 ovarian 97.3% | OVCAR-3 ovarian 108% | HS 578T breast 97.3% | NCI/ADR-RES ovarian 93.1% | T-47D breast 80.8% | BT-549 breast 109% | MDA-MB-435 melanoma 103% | SW-620 colon 98.6% | MCF7 breast 98.3% | HCT-116 colon 88.5% | HCC-2998 colon 108% | KM12 colon 96.8%

COc1ccc2[nH]c(O)c(/C=c3/cc4c(c(-c5cc(OC)c(OC)c(OC)c5)n3)=Nc3ccccc3-4)c2c1
active: RPMI-8226 leukemia 1.39%
inactive: SR leukemia 10.4% | OVCAR-8 ovarian 42% | OVCAR-5 ovarian 116% | OVCAR-4 ovarian 64.8% | SK-OV-3 ovarian 113% | IGROV1 ovarian 85.8% | OVCAR-3 ovarian 74.5% | HS 578T breast 73.9% | NCI/ADR-RES ovarian 39.4% | T-47D breast 78.7% | BT-549 breast 69.5% | MDA-MB-435 melanoma 29.6% | SW-620 colon 62.8% | MCF7 breast 23.4% | HCC-2998 colon 77.1% | KM12 colon 52.5%

CC(C)(C)C(CCc1ccc(Cl)cc1)N1CCN(C2CCCCC2)CC1 (stereo not given)
inactive: RPMI-8226 leukemia 24.4% | OVCAR-8 ovarian 60.3% | OVCAR-5 ovarian 60.2% | OVCAR-4 ovarian 42.6% | SK-OV-3 ovarian 59.9% | IGROV1 ovarian 62.8% | OVCAR-3 ovarian 41.6% | HS 578T breast 68.9% | NCI/ADR-RES ovarian 60.6% | T-47D breast 23.2% | BT-549 breast 50% | MDA-MB-435 melanoma 39.2% | SW-620 colon 35% | MCF7 breast 31.6% | HCT-116 colon 17.5% | HCC-2998 colon 27% | KM12 colon 36.8%
active: SR leukemia -13.2%

O=C(CC(SCc1ccccc1)c1ccccc1)c1ccccc1 (stereo not given)
inactive: SR leukemia 41% | RPMI-8226 leukemia 38.5% | OVCAR-8 ovarian 103% | OVCAR-5 ovarian 98.4% | OVCAR-4 ovarian 90% | SK-OV-3 ovarian 99.7% | IGROV1 ovarian 91.4% | OVCAR-3 ovarian 86.5% | HS 578T breast 107% | NCI/ADR-RES ovarian 93.5% | T-47D breast 74.7% | BT-549 breast 94% | MDA-MB-435 melanoma 84.6% | SW-620 colon 83.5% | MCF7 breast 14.6% | HCT-116 colon 37.2% | HCC-2998 colon 99.9% | KM12 colon 84.8%

Cc1cc(Cl)ccc1Nc1nc(C(F)(F)F)ccc1C(=O)N/N=C/c1ccc(N(C)C)cc1
active: RPMI-8226 leukemia -26.1% | HCC-2998 colon -37.3%
inactive: SR leukemia 17.4% | OVCAR-8 ovarian 18.7% | OVCAR-5 ovarian 43.2% | OVCAR-4 ovarian 16% | SK-OV-3 ovarian 42.3% | IGROV1 ovarian 21% | OVCAR-3 ovarian 22.5% | HS 578T breast 39.4% | NCI/ADR-RES ovarian 16.1% | T-47D breast 37% | BT-549 breast 34.9% | MDA-MB-435 melanoma 43.7% | SW-620 colon 15.9% | MCF7 breast 10.1% | KM12 colon 26.9%

O=[N+]([O-])c1ccc(C2CC(c3ccccc3)=Nc3ccccc3S2)cc1 (stereo not given)
inactive: SR leukemia 30.9% | OVCAR-8 ovarian 94.9% | OVCAR-5 ovarian 113% | OVCAR-4 ovarian 93.5% | SK-OV-3 ovarian 100% | IGROV1 ovarian 58.7% | OVCAR-3 ovarian 83.9% | HS 578T breast 93.3% | NCI/ADR-RES ovarian 95.1% | T-47D breast 70.9% | BT-549 breast 95% | MDA-MB-435 melanoma 103% | SW-620 colon 79.4% | HCT-116 colon 36.2% | HCC-2998 colon 103% | KM12 colon 73.6%
active: RPMI-8226 leukemia -6.89%

COc1ccc2[nH]c(O)c(/C=c3/cc4c(c(-c5ccc(F)c(OC)c5)n3)=Nc3ccccc3-4)c2c1
active: SR leukemia 2.4% | RPMI-8226 leukemia -20.4% | OVCAR-4 ovarian 6.42% | OVCAR-3 ovarian -34.4% | MDA-MB-435 melanoma 6.77% | SW-620 colon -23.2% | MCF7 breast 1.29% | HCT-116 colon -91% | HCC-2998 colon -0.339%
inactive: OVCAR-8 ovarian 60.4% | OVCAR-5 ovarian 93.9% | SK-OV-3 ovarian 107% | IGROV1 ovarian 84.6% | HS 578T breast 84.7% | NCI/ADR-RES ovarian 32.7% | T-47D breast 89.6% | BT-549 breast 84.1% | KM12 colon 13.1%

Clc1cc(Cl)cc(Nc2ccc3cc(OCCCN4CCOCC4)ccc3n2)c1
inactive: OVCAR-8 ovarian 44.4% | OVCAR-5 ovarian 65.7% | OVCAR-4 ovarian 46.8% | SK-OV-3 ovarian 67.4% | IGROV1 ovarian 58% | OVCAR-3 ovarian 60% | HS 578T breast 25% | NCI/ADR-RES ovarian 51% | T-47D breast 32% | BT-549 breast 88.5% | MDA-MB-435 melanoma 34.1% | HCT-116 colon 19.8%
active: SR leukemia 1.31% | RPMI-8226 leukemia -2.42% | SW-620 colon -8.79% | HCC-2998 colon -17.6% | KM12 colon 8.59%

O=C(Nc1ccccc1)Nc1cccc(Oc2nnc(Cl)c3ccccc23)c1
active: OVCAR-4 ovarian 0.217% | SK-OV-3 ovarian -0.5% | T-47D breast -18% | MCF7 breast -4.15%
inactive: SR leukemia 18% | RPMI-8226 leukemia 35.1% | OVCAR-8 ovarian 15.5% | OVCAR-5 ovarian 86.3% | IGROV1 ovarian 37.2% | OVCAR-3 ovarian 25.4% | NCI/ADR-RES ovarian 16.9% | BT-549 breast 47.7% | MDA-MB-435 melanoma 48.6% | SW-620 colon 73.4% | HCT-116 colon 10.6% | HCC-2998 colon 52.8% | KM12 colon 43.6%

CC(C)CCC[C@@H](C)[C@H]1CC[C@H]2[C@@H](Nc3ccc(O)cc3)CCC[C@]12C
active: OVCAR-4 ovarian -73.1% | T-47D breast -15.8%
inactive: SR leukemia 71.8% | RPMI-8226 leukemia 96.6% | OVCAR-8 ovarian 97.6% | OVCAR-5 ovarian 114% | SK-OV-3 ovarian 75.3% | IGROV1 ovarian 38.8% | OVCAR-3 ovarian 84.8% | NCI/ADR-RES ovarian 71.4% | BT-549 breast 113% | SW-620 colon 114% | MCF7 breast 56.1% | HCT-116 colon 84.8% | HCC-2998 colon 122% | KM12 colon 87.9%

O=C(COc1ccc(/C=C2\Oc3ccccc3C2=O)cc1)Nc1nc2c(s1)CCCC2
active: SR leukemia -90.7% | RPMI-8226 leukemia -86.3% | OVCAR-8 ovarian 6.97% | BT-549 breast -13.9% | KM12 colon -75%
inactive: OVCAR-5 ovarian 61.7% | OVCAR-4 ovarian 75.6% | SK-OV-3 ovarian 27.3% | OVCAR-3 ovarian 29.3% | HS 578T breast 69.2% | NCI/ADR-RES ovarian 78.8% | T-47D breast 87% | MDA-MB-435 melanoma 24.4% | SW-620 colon 65.5% | MCF7 breast 82.5% | HCT-116 colon 75.5% | HCC-2998 colon 99.6%
